# Reference: the supplement of paper PMC9844399
# Where a name gives a salt, the structure may show the parent alone.
# Test system: HeLa
# Assay: nuclear count per well, robust Z-score vs DMSO; higher = more cells (less toxicity)
# Conditions: 10 µM; 6 h
# 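Wherever MALAT1 nuclear FISH intensity, robust Z-score vs DMSO is given: High-content confocal imaging of branched-DNA amplified FISH in 384-well plates, Hoechst-defined nuclei, score is well value minus plate DMSO median over DMSO robust SD, four wells per compound.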
# 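Wherever nuclear count per well, robust Z-score vs DMSO is given: Hoechst-stained nuclei counted by automated confocal imaging of four fields per well in 384-well plates, with the robust Z-score based on the per-plate DMSO median and robust SD.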
row,Compound,nuclear count per well
1,CNCC[C@H](Oc1cccc2ccccc12)c1cccs1,-0.411
2,COc1c(N2C[C@@H]3CCCN[C@@H]3C2)c(F)cc2c(=O)c(C(=O)O)cn(C3CC3)c12,-0.071
3,CN(C)CCCOc1nn(Cc2ccccc2)c2ccccc12 [Benzydamine hydrochloride],-1.28
4,CCN(CC)CCOc1ccc(C(=C(Cl)c2ccccc2)c2ccccc2)cc1 [Clomiphene Citrate],0.246
5,C[N+](C)(C)CC(=O)O [Betaine],0.526
6,CC(C)CCN1c2nc(Nc3cc(F)c(O)c(F)c3)ncc2N(C)C(=O)C1C (centres undefined),1.03
7,NS(=O)(=O)c1cc(C2(O)NC(=O)c3ccccc32)ccc1Cl (centres undefined) [Chlorthalidone],1.13
8,N#CC(=Cc1cc(Cl)cc(Cl)c1)c1cccnc1,-0.32
9,OCCOCCN1CCN(C(c2ccccc2)c2ccc(Cl)cc2)CC1 (centres undefined) [Hydroxyzine Dihydrochloride],0.351

# Test system: HeLa
# Assay: MALAT1 nuclear FISH intensity, robust Z-score vs DMSO; higher = more nuclear MALAT1 lncRNA, active = -3 or less
# Conditions: 10 µM; 6 h
row,Compound,MALAT1 nuclear FISH intensity
1,CCN(CC)C(=O)C1(c2ccccc2)CC1CN (centres undefined),-0.146 (inactive)
2,CC(=O)c1ccc(S(=O)(=O)NC(=O)NC2CCCCC2)cc1 [Acetohexamide],-0.957 (inactive)
3,Cc1c2oc3c(C)ccc(C(=O)N[C@@H]4C(=O)N[C@H](C(C)C)C(=O)N5CCC[C@H]5C(=O)N(C)CC(=O)N(C)[C@@H](C(C)C)C(=O)O[C@@H]4C)c3nc-2c(C(=O)N[C@@H]2C(=O)N[C@H](C(C)C)C(=O)N3CCC[C@H]3C(=O)N(C)CC(=O)N(C)[C@@H](C(C)C)C(=O)O[C@@H]2C)c(N)c1=O [Actinomycin D],-6.35 (active)
4,CC(C(=O)O)c1ccc(-c2ccccc2)c(F)c1 (centres undefined) [Flurbiprofen],0.0689 (inactive)
5,Cc1cccc(C)c1OCC(C)N (centres undefined),-0.315 (inactive)
6,CC(=O)O[C@H]1C[C@@H]2CC[C@@H]3[C@H](CC[C@@]4(C)[C@H]3C[C@H]([N+]3(C)CCCCC3)[C@@H]4OC(C)=O)[C@@]2(C)C[C@@H]1N1CCCCC1 [Vecuronium Bromide],-1.33 (inactive)
7,CN1[C@@H]2CC[C@H]1C[C@@H](OC(c1ccccc1)c1ccccc1)C2 [Benztropine Mesylate],-0.262 (inactive)
8,Nc1nc2[nH]cc(CCc3ccc(C(=O)N[C@@H](CCC(=O)O)C(=O)O)cc3)c2c(=O)[nH]1 [Pemetrexed Disodium],0.0714 (inactive)
9,CCN(CC)CCOc1ccc(C(=C(Cl)c2ccccc2)c2ccccc2)cc1 [Clomiphene citrate salt],1.13 (inactive)
10,Cn1cc(C2=C(c3cn(CCCSC(=N)N)c4ccccc34)C(=O)NC2=O)c2ccccc21,-4.26 (active)
11,O=C1CCCC(=O)C1C(=O)c1ccc(C(F)(F)F)cc1[N+](=O)[O-] [Nitisinone],-0.16 (inactive)
12,CN(C)CCc1c[nH]c2ccc(C[C@H]3COC(=O)N3)cc12 [Zolmitriptan],-0.715 (inactive)
13,CCCNC(=O)NS(=O)(=O)c1ccc(Cl)cc1 [Chlorpropamide],-0.224 (inactive)
14,C[C@@H](CN1CCC(n2c(=O)[nH]c3cc(Cl)ccc32)CC1)NC(=O)c1ccc2ccccc2c1,0.865 (inactive)
15,CC(C)[C@H](NC(=O)OCc1ccccc1)C(=O)N[C@H](C=O)Cc1ccccc1 [Calpain Inhibitor III],-0.153 (inactive)
16,CCCCC/C=C\C[C@@H](O)/C=C/C=C/C=C\[C@@H](O)CCCC(=O)O [Leukotriene B4],0.936 (inactive)
17,CCCCC[C@H](O)/C=C/[C@H]1[C@H](O)CC(=O)[C@@H]1CCCCCCC(=O)O [Prostaglandin  E1],-0.195 (inactive)
18,CC(=O)Oc1cc2c(s1)CCN(C(C(=O)C1CC1)c1ccccc1F)C2 (centres undefined) [Prasugrel],-0.635 (inactive)
19,Cn1cc(C2=C(c3ccc(Cl)cc3Cl)C(=O)NC2=O)c2ccccc21,0.112 (inactive)
20,COc1cccc2c1C(=O)c1c(O)c3c(c(O)c1C2=O)C[C@@](O)(C(=O)CO)C[C@@H]3O[C@H]1C[C@H](N)[C@@H](O)[C@H](C)O1,-1.13 (inactive)

row,Compound,MALAT1 nuclear FISH intensity
1,Cc1cnc(C(=O)NCCc2ccc(S(=O)(=O)NC(=O)NC3CCCCC3)cc2)cn1 [Glipizide],1.26 (inactive)
2,"COC1=C(OC)C(=O)c2ccccc2C1=O [2,3-Dimethoxy-1,4-naphthoquinone]",-3.84 (active)
3,CC(C)=CC[C@@H](O)C1=CC(=O)c2c(O)ccc(O)c2C1=O [Shikonin],-0.0728 (inactive)
4,Cc1ccc(Nc2nccc(N(C)c3ccc4c(C)n(C)nc4c3)n2)cc1S(N)(=O)=O,0.577 (inactive)
5,COc1ccc2c(c1)c(C1=C(c3c[nH]c4ccccc34)C(=O)NC1=O)cn2CCCN(C)C,-0.198 (inactive)
6,O=C1OCCN1/N=C/c1ccc([N+](=O)[O-])o1 [Furazolidone],1.18 (inactive)
7,CCCCCCc1ccc(O)cc1O [Hexylresorcinol],0.141 (inactive)
8,CC(=O)O[C@H]1C(=O)[C@@]2(C)[C@H]([C@H](OC(=O)c3ccccc3)[C@]3(O)C[C@H](OC(=O)[C@H](O)[C@@H](NC(=O)c4ccccc4)c4ccccc4)C(C)=C1C3(C)C)[C@]1(OC(C)=O)CO[C@@H]1C[C@@H]2O [Paclitaxel (Taxol)],-0.583 (inactive)
9,COC(=O)CCc1ccc(OCC(O)CNC(C)C)cc1 (centres undefined) [Esmolol],0.156 (inactive)
10,O=C(O)COCCN1CCN([C@H](c2ccccc2)c2ccc(Cl)cc2)CC1 [Levocetirizine Dihydrochloride],-0.0578 (inactive)
11,C[C@H]1c2cccc(O)c2C(=O)C2=C(O)[C@]3(O)C(=O)C(C(N)=O)=C(O)[C@@H](N(C)C)[C@@H]3[C@@H](O)[C@@H]21 [Doxycycline Monohydrate],-0.763 (inactive)
12,CNCC[C@H](Oc1cccc2ccccc12)c1cccs1,1.52 (inactive)
13,COc1c(N2C[C@@H]3CCCN[C@@H]3C2)c(F)cc2c(=O)c(C(=O)O)cn(C3CC3)c12,-0.819 (inactive)
14,CN(C)CCCOc1nn(Cc2ccccc2)c2ccccc12 [Benzydamine hydrochloride],-0.28 (inactive)
15,CCN(CC)CCOc1ccc(C(=C(Cl)c2ccccc2)c2ccccc2)cc1 [Clomiphene Citrate],1.82 (inactive)
16,C[N+](C)(C)CC(=O)O [Betaine],0.765 (inactive)
17,CC(C)CCN1c2nc(Nc3cc(F)c(O)c(F)c3)ncc2N(C)C(=O)C1C (centres undefined),0.586 (inactive)
18,NS(=O)(=O)c1cc(C2(O)NC(=O)c3ccccc32)ccc1Cl (centres undefined) [Chlorthalidone],-0.245 (inactive)
19,N#CC(=Cc1cc(Cl)cc(Cl)c1)c1cccnc1,-0.585 (inactive)
20,OCCOCCN1CCN(C(c2ccccc2)c2ccc(Cl)cc2)CC1 (centres undefined) [Hydroxyzine Dihydrochloride],1.11 (inactive)
